Common to all, as to test: NCI-60 one-dose screen, 48 h (100 = growth as untreated, 0 = no growth, -100 = all killed)
What all share (details): 10 µM

The test system of experiment [1] is HCT-15 colon.
Experiment [2] concerns HT29 colon.
The test system of experiment [3] is SNB-75 CNS.
Experiment [4] has as its system SNB-19 CNS.
The test system of experiment [5] is U251 CNS.
Experiment [6] deals with PC-3 prostate.
Experiment [7] relates to SK-MEL-5 melanoma.
The test system of experiment [8] is UACC-62 melanoma.
Experiment [9] deals with LOX IMVI melanoma.
Experiment [10] concerns SK-MEL-28 melanoma.
Experiment [11] relates to SK-MEL-2 melanoma.
The subject of experiment [12] is EKVX NSCLC.
Experiment [13] has as its system SN12C renal.
In experiment [14] the test system is UO-31 renal.
The test system of experiment [15] is TK-10 renal.
For experiment [16], the system named is ACHN renal.
Experiment [17] relates to CAKI-1 renal.
In experiment [18] the test system is A498 renal.
The test system of experiment [19] is CCRF-CEM leukemia.
Experiment [20] relates to MOLT-4 leukemia.

Here are results for 7 compounds from PubChem BioAssay (NCI).

Molecules are shown by their SMILES. The panel holds about 83,000 compounds, 20% with a hit somewhere; the sample as a whole holds those more often.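 Percent growth is the endpoint: 0 to 100 indicates growth inhibition (40 means 60% inhibition), 0 means no net growth, and negative values indicate cell death.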 A number with no mark means an inactive call. Active and inactive are the calls of the source. The calls were made as follows: active = growth percent below 10; inactive = the rest.

Regarding `Cc1ccc2nc(COc3ccc(C(=O)NNC(=S)NCCc4ccccc4)cc3)[nH]c2c1`, the growth is 100% in experiment [1]; 112% in experiment [2]; 120% in [3]; -16.6% (active) in experiment [4]; 24% in experiment [5]; 81.4% in experiment [6]. The growth in [7] is 89%; in [8], 49.9%; in experiment [9], 79.9%; in experiment [10], 92.9%; in experiment [11], 81.7%; in experiment [12] it was 95%. Further, the growth was 77.3% in experiment [13]; 84.3% in [14]; 111% in [15]; 101% in experiment [16]; 96.2% in experiment [17]; 134% in [18]. In addition, the growth in experiment [19] is 98.3%; in [20], 96.1%.
On to `CCOC(=O)C(Cc1ccccc1)N1C(=O)/C(=C/N2N=C(c3ccc(OC)cc3)CC2c2ccc3ccccc3c2)SC1=S` (stereo not given), for which the growth is -67.4% (active) in [1]; -2.97% (active) in [2]; 40.6% in experiment [3]; 14.9% in [4]; -26.8% (active) in experiment [5]; 18.9% in experiment [6]. Moreover, the growth was -98.2% (active) in [7]; -76.7% (active) in experiment [8]; -100% (active) in experiment [9]; 9.31% (active) in [10]; -64.1% (active) in experiment [11]; -7.27% (active) in [12]. Also, the growth in [13] was 8.88% (active); in experiment [14] it was 16.2%; in experiment [15], 24.8%; in [16], 23.2%; in [17], 24.8%; in experiment [18], -13.3% (active). The growth in experiment [19] was 5.96% (active); in experiment [20], 4.16% (active).
With `O=C1c2ccccc2C(=O)c2c1c(C(=O)c1ccc(Cl)cc1)n1c2ccc2c3ccccc3ccc21`, the growth in experiment [1] is 103%; in experiment [2], 109%; in experiment [3], 86.7%; in experiment [4], 96.1%; in experiment [5], 110%; in experiment [6], 94.8%. For the same compound, the growth is 99.9% in experiment [7]; 96.9% in experiment [8]; 90.2% in [9]; 108% in experiment [10]; 107% in experiment [11]; 97.1% in [12]. The growth in [13] was 103%; in experiment [14], 69.8%; in [15], 108%; in experiment [16], 82.1%; in [17], 92.5%; in experiment [18], 144%. In addition, the results for the growth in experiment [19] and in experiment [20] were 102% and 107%, respectively.
With `CN1CCN(c2ccc(C(=O)/C=C/c3cc(C(F)(F)F)ccc3Cl)cc2)CC1`, the growth in [1] was -86.4% (active); in experiment [2], 0.637% (active); in [3], 42.9%; in experiment [4] it was -99.2% (active); in experiment [5], -74.5% (active); in experiment [6], -40.3% (active). The growth was -90.6% (active) in experiment [7]; -79.9% (active) in experiment [8]; -100% (active) in experiment [9]; -97.6% (active) in [10]; 65.3% in experiment [11]; -91.9% (active) in [12]. Besides, the growth was -90.1% (active) in [13]; -99.2% (active) in experiment [14]; -94.4% (active) in experiment [15]; -96.8% (active) in experiment [16]; -95.2% (active) in [17]; -49.7% (active) in experiment [18]. Further, the values for the growth in experiment [19] and in [20] were 2.2% (active) and 2.26% (active), respectively.
With `O=C1CCC(N2Cc3cc(CC(=O)Nc4ccc(N5CCCCC5)cc4)ccc3C2=O)C(=O)N1` (stereo not given), the growth in experiment [1] is 7.29% (active); in experiment [2], 77.4%; in experiment [3], 55.7%; in [4], 49.2%; in experiment [5] it was 88.6%; in [6], 26.7%. Moreover, the growth in [7] is 38.8%; in [8], 78.1%; in [9], 105%; in experiment [10] it was 76.4%; in experiment [11], 74.7%; in experiment [12], 83.4%. Further, the growth in experiment [13] is 46.7%; in experiment [14] it was 21%; in experiment [15] it was 67.5%; in experiment [16], 92.4%; in experiment [17], 87.6%; in experiment [18] it was 12.7%. Besides, the figures for the growth in experiment [19] and in experiment [20] were 16.9% and -7.39% (active), respectively.
As for `O=C(Nc1ccc(F)c(Cl)c1)c1cc(-c2ccc(F)cc2F)ccc1O`, the growth in [1] is -18.7% (active); in [2], 26.8%; in [3], -20.9% (active); in experiment [4], 13%; in experiment [5], 11.5%; in experiment [6], 1.28% (active). Besides, the growth is -90.6% (active) in experiment [7]; -54.6% (active) in experiment [8]; -57.2% (active) in [9]; -16.2% (active) in experiment [10]; -69.2% (active) in experiment [11]; -5.82% (active) in experiment [12]. Moreover, the growth in experiment [13] is -17.3% (active); in [14], -5.93% (active); in experiment [15], 19.1%; in [16], -13.4% (active); in experiment [17], -18.2% (active); in [18], -21% (active). Further, the growth is 0.694% (active) in [19] and -21.1% (active) in experiment [20].
On to `CC1(c2ccccc2)NC(=O)N(CC(=O)Nc2ccc(C(=O)/C=C/c3ccc(Br)cc3)cc2)C1=O` (stereo not given), for which the growth was 19% in [1]; 3.41% (active) in [2]; 41.6% in experiment [3]; 56.7% in [4]; 15.1% in [5]; 20.1% in experiment [6]. For the same compound, the growth in experiment [7] was 27.5%; in [8], 27.2%; in experiment [9], -49.1% (active); in experiment [10] it was 48.9%; in [11] it was 52.3%; in [12], 55%. In addition, the growth in [13] was 51.2%; in experiment [14], 34.3%; in experiment [15], 76.7%; in [16], 35%; in experiment [17] it was 39.5%; in [18], 71.1%. Moreover, the growth is 32% in experiment [19] and 13.9% in experiment [20].
